Laboratory results: PubChem BioAssay (Tox21)
Inconclusive results are not listed. Calls of active or inactive are those of the source. Unless noted, calls follow the shape of the dose curve; as a rule, active = well fitted curve in the direction sought with a large enough effect in the repeat runs; inconclusive = weak or mixed curves; inactive = no such curve, though single readings can be large; an effect the other way counts as inactive or inconclusive.

Columns and labels:
[1] = qHTS assay for small molecules that induce genotoxicity in human embryonic kidney cells expressing luciferase-tagged ATAD5 (AID 651632); also: nearly all actives have a fitted effect of over 15% in size
Summary of the method: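 DMSO vehicle served as the control. HEK293T reporter cells, 16 hr at 37C, then 30 min Amplite at room temperature; ATAD5 induction is measured as luciferase activity.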

[2] = qHTS assay for small molecule agonists of the p53 signaling pathway - cell viability (AID 651633; calls by dose curve;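 also: p53RE-bla HCT reporter cells with a stable beta-lactamase p53 reporter; series mostly up to about 83 µM; nearly all actives have a fitted effect of over 30% in size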)
Summary of the method: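 p53RE-bla cells were treated with compound for 16 hours at 37 C. Cytotoxicity was then measured as CellTiter-Glo luminescence after 30 min at room temperature.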

[3] = qHTS assay for small molecules that induce genotoxicity in human embryonic kidney cells expressing luciferase-tagged ATAD5 - cell viability (AID 651634; calls by dose curve; also: nearly all actives have a fitted effect of over 25% in size)
Summary of the method: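 Here HEK293T cells with the ATAD5 luciferase reporter are incubated with test compounds for 15.5 hr, and cytotoxicity is then gauged by measuring protease activity in live cells using fluorescence.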

[4] = qHTS assay for small molecule disruptors of the mitochondrial membrane potential - cell viability (AID 720634; calls by dose curve;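 also: human HepG2 liver cancer cells; series mostly up to about 83 µM; nearly all actives have a fitted effect of over 20% in size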)
Summary of the method: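 Viability of HepG2 cells is scored from ATP content by luminescence; cells are exposed to compound for 1 hr at 37 C and 5% CO2, then dosed with m-MPI dye before the CellTiter-Glo reagent.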

[5] = qHTS assay to test for compound auto fluorescence at 590 nm (red) in HepG2 cells (AID 720674)
Summary of the method: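 Seeding: 2,000 HepG2 cells/well, MEM/10% FBS, overnight 37 C. Dosing: compound vs DMSO. Incubation: 1 hr, 37 C, 5% CO2. Read: fluorescence 540 ex/590 em, Rose Bengal sodium as red reference.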

[6] = qHTS assay to test for compound auto fluorescence at 535 nm (green) in HepG2 cells (AID 720675)
[7] = qHTS assay to test for compound auto fluorescence at 460 nm (blue) in HEK293 cells (AID 720678)
Summary of the method: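 After cell attachment (4-5 hr, 37C), compounds were pinned onto HEK293 monolayers in 10% dialyzed FBS medium. The blue channel (405/460 nm) was read following overnight culture. Equivalency was calculated against triamterene.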

[8] = qHTS assay to test for compound auto fluorescence at 590 nm (red) in HEK293 cells (AID 720679)
Summary of the method: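 Plates of HEK293 cells (10% dialyzed FBS) are treated with 23 nL compound or DMSO vehicle after a 4-5 hr attachment period, incubated overnight at 37C, and read for red fluorescence at 540/590nm.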

[9] = qHTS assay to test for compound auto fluorescence at 535 nm (green) in HEK293 cells (AID 720680)
[10] = qHTS assay to test for compound auto fluorescence at 460 nm (blue) in HEK293 cell free culture (AID 720681)
Summary of the method: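 Compounds were added to cell-free DMEM with 10% FBS and fluorescence read directly. The blue channel used 405 nm excitation and 460 nm emission, with triamterene as the reference fluorophore.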

[11] = qHTS assay to test for compound auto fluorescence at 535 nm (green) in HEK293 cell free culture (AID 720682)
Summary of the method: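 Green-label autofluorescence (485 nm excitation, 535 nm emission) measured on compound added to cell-free culture medium (DMEM, 10% FBS). Output is expressed relative to fluorescein.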

[12] = qHTS assay to test for compound auto fluorescence at 590 nm (red) in HEK293 cell free culture (AID 720683)
Summary of the method: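 Cell-free wells of DMEM with 10% FBS received compound, and intrinsic fluorescence was read at excitation/emission 540/590 nm. Values expressed as equivalence to Rose Bengal sodium.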

[13] = qHTS assay to test for compound auto fluorescence at 590 nm (red) in HepG2 cell free culture (AID 720684)
Summary of the method: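 Auto fluorescence equivalency versus Rose Bengal sodium, red channel Ex/Em 540/590 nm; compounds in cell-free MEM/10% FBS; DMSO vehicle control.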

[14] = qHTS assay to test for compound auto fluorescence at 460 nm (blue) in HepG2 cell free culture (AID 720685)
Summary of the method: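 Cell-free plates of MEM plus 10% FBS received 23 nL compound or DMSO vehicle; blue-channel (405/460 nm) intensity scored against triamterene as reference fluorophore.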

[15] = qHTS assay to test for compound auto fluorescence at 535 nm (green) in HepG2 cell free culture (AID 720686)
[16] = qHTS assay to test for compound auto fluorescence at 460 nm (blue) in HepG2 cells (AID 720687)
Summary of the method: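 HepG2 cells in MEM with 10% FBS, attached overnight at 37 C, were exposed to compound or DMSO for 1 hr at 37 C, 5% CO2. Blue fluorescence was read at 405/460 nm, with triamterene as reference fluorophore.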

[17] = target: Glucocorticoid receptor (Homo sapiens) (UniProt P04150); assay: qHTS assay to identify small molecule agonists of the glucocorticoid receptor (GR) signaling pathway (AID 720691; active = well fitted activation curve with a large enough effect in the signal ratio in the repeat runs, not every such curve was filed as active; the % refers to the signal ratio)
Chain of Glucocorticoid receptor (Homo sapiens) (P04150 whole entry, looked up): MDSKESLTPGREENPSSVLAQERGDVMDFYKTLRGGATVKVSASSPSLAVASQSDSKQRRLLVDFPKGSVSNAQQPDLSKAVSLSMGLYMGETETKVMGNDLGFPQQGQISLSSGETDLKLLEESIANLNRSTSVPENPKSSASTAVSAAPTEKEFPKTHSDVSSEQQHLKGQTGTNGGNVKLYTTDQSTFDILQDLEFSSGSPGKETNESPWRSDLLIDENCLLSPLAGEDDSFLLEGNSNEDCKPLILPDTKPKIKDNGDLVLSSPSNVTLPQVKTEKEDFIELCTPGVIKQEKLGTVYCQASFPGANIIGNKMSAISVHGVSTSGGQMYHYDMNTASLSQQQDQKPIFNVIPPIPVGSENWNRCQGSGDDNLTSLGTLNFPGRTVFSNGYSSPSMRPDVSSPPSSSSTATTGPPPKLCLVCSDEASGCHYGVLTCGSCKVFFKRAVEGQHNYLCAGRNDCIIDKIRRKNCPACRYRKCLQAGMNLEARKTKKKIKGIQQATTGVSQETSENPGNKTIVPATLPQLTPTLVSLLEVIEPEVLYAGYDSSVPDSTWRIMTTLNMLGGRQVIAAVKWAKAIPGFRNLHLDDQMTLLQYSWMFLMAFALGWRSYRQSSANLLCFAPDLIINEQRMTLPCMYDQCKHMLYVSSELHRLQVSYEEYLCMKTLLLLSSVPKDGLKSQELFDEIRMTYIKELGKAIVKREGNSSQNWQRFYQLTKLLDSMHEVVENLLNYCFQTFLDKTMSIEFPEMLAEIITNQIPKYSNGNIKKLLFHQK
Summary of the method: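 Compounds in DMSO, alongside positive controls, were added to GR-bla HeLa reporter cells and incubated 18 h at 37 C; GRE-driven beta-lactamase was detected by fluorescence after 2 h with FRET substrate at room temperature.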

[18] = target: Glucocorticoid receptor (Homo sapiens) (UniProt P04150); assay: qHTS assay to identify small molecule antagonists of the glucocorticoid receptor (GR) signaling pathway (AID 720692; active = well fitted inhibition curve with a large enough effect in the signal ratio in the repeat runs, not every such curve was filed as active; the % refers to the signal ratio)
Summary of the method: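 In a 1536-well cell format, compounds were added 4 h after seeding GR-bla HeLa cells, together with dexamethasone at 5 nM final; reporter activity was measured by FRET-substrate fluorescence following 18 h at 37 C.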

[19] = qHTS assay for small molecule disruptors of the mitochondrial membrane potential (AID 720635)
Summary of the method: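 HepG2 cells exposed to compound 1 hr at 37C, then Mito-MPS dye 30 min. Ratio read of aggregate (540/590 nm) versus monomer (490/535 nm) fluorescence.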
% is scaled to controls: 0 for no effect and ±100 for the full control effect.

CCCC(C)CO (stereo unspecified)
inactive: Potency [1] | Potency [2] | Potency [3] | Potency [4] | outcome [5] | outcome [6] | Potency [7] | outcome [8] | outcome [9] | Potency [10] | outcome [11] | outcome [12] | outcome [13] | Potency [14] | outcome [15] | Potency [16] | Potency [17] | Potency [18]

[O-][N+](=Nc1ccccc1)c1ccccc1
inactive: Potency [1] | Potency [2] | Potency [3] | Potency [4] | outcome [5] | outcome [6] | Potency [7] | outcome [8] | outcome [9] | Potency [10] | outcome [11] | outcome [12] | outcome [13] | Potency [14] | outcome [15] | Potency [16] | Potency [17] | Potency [18]

CCOC(=O)Cn1c(=O)sc2cccc(Cl)c21
inactive: Potency [1] | Potency [2] | Potency [3] | Potency [4] | outcome [5] | outcome [6] | Potency [7] | outcome [8] | outcome [9] | Potency [10] | outcome [11] | outcome [12] | outcome [13] | Potency [14] | outcome [15] | Potency [16] | Potency [17]

NC(=O)CCCCC1CCSS1 (stereo unspecified)
inactive: Potency [1] | Potency [2] | Potency [3] | Potency [4] | outcome [5] | outcome [6] | Potency [7] | outcome [8] | outcome [9] | Potency [10] | outcome [11] | outcome [12] | outcome [13] | Potency [14] | outcome [15] | Potency [16] | Potency [17] | Potency [18]

O=S(=O)(c1cccc2cnccc12)N1CCCNCC1
inactive: Potency [1] | Potency [2] | Potency [4] | outcome [5] | outcome [6] | Potency [7] | outcome [8] | outcome [9] | Potency [10] | outcome [11] | outcome [12] | outcome [13] | Potency [14] | outcome [15] | Potency [16]

NC(N)=NS(=O)(=O)c1ccc(N)cc1
inactive: Potency [1] | Potency [3] | Potency [4] | Potency [19] | fluorescence, relative to Rose Bengal [5] -0.133% [at 18.6 µM] | fluorescence, % of fluorescein control [6] 0.0157% [at 18.6 µM] | fluorescence, % of triamterene [7] 0.195% [at 18.6 µM] | fluorescence, % of fluorescent control [8] 0.29% [at 18.6 µM] | fluorescence, % of fluorescein [9] 0.0406% [at 18.6 µM] | fluorescence, % of fluorescent control [10] -0.0354% [at 18.6 µM] | activity change [11] 0.0753% [at 18.6 µM] | fluorescence, % of fluorescent control [12] -0.0082% [at 18.6 µM] | fluorescence, % of Rose Bengal [13] 0.343% [at 18.6 µM] | fluorescence, % of fluorescent control [14] -0.0031% [at 18.6 µM] | fluorescence, % of fluorescein control [15] -0.0207% [at 18.6 µM] | fluorescence, % of fluorescent control [16] -0.0417% [at 18.6 µM] | Potency [17] | Potency [18]

CN(C)C(=O)Nc1ccccc1
inactive: Potency [1] | Potency [3] | Potency [4] | outcome [5] | outcome [6] | Potency [7] | outcome [8] | outcome [9] | Potency [10] | outcome [11] | outcome [12] | outcome [13] | Potency [14] | outcome [15] | Potency [16]

CN(C)C(=O)C(CCN1CCC(O)(c2ccc(Cl)cc2)CC1)(c1ccccc1)c1ccccc1
inactive: Potency [1] | Potency [4] | outcome [5] | outcome [6] | Potency [7] | outcome [8] | outcome [9] | Potency [10] | outcome [11] | outcome [12] | outcome [13] | Potency [14] | outcome [15] | Potency [16] | Potency [17]

C1CCCCCCCCCCC1
inactive: Potency [1] | Potency [3] | Potency [4] | fluorescence, relative to Rose Bengal [5] -0.0148% [at 18.6 µM] | fluorescence, % of fluorescein control [6] -0.001% [at 18.6 µM] | fluorescence, % of triamterene [7] -0.115% [at 18.6 µM] | fluorescence, % of fluorescent control [8] -0.0949% [at 18.6 µM] | fluorescence, % of fluorescein [9] 0.0284% [at 18.6 µM] | fluorescence, % of fluorescent control [10] -0.122% [at 18.6 µM] | activity change [11] 0.0049% [at 18.6 µM] | fluorescence, % of fluorescent control [12] -0.0432% [at 18.6 µM] | fluorescence, % of Rose Bengal [13] -0.141% [at 18.6 µM] | fluorescence, % of fluorescent control [14] -0.102% [at 18.6 µM] | fluorescence, % of fluorescein control [15] -0.0289% [at 18.6 µM] | fluorescence, % of fluorescent control [16] -0.112% [at 18.6 µM]

CC/C=C\C#N
inactive: Potency [1] | Potency [3] | Potency [4] | outcome [5] | outcome [6] | Potency [7] | outcome [8] | outcome [9] | Potency [10] | outcome [11] | outcome [12] | outcome [13] | Potency [14] | outcome [15] | Potency [16] | Potency [17] | Potency [18]
